# Results taken from PubChem BioAssay AID463173 (ICCB-Longwood Screening Facility, Harvard Medical School, 2010).
# Among all 52,000 compounds or so, about 1,700 (3.3%) were called active. No stated cut-off is given here; in the data, active means survival mostly below about 52% (no sharp cut-off); inactive means mostly above about 56%. For the sample, actives were picked, then their nearest neighbours and some compounds at random.
# Tested on: Wild type
# Assay: growth inhibition of S. aureus wild type versus tarO mutant, primary screen, teichoic acid synthesis inhibitors, RN4220, OD600 (AID 463173)
# Conditions: S. aureus RN4220 wild type/DeltatarO growth, OD600, 18 h, stronger effect = lower value, screened at 18.75 µg/mL (by protocol)
row,Structure (SMILES),survival
1,Cc1ccccc1Nc1c(-c2ccccc2)nc2cccc(C)n12,73% (inactive)
2,CCC(=O)N1CCc2cc(S(=O)(=O)N(C)c3cccc(C)c3)ccc21,86% (inactive)
3,COc1cccc(CNC(=O)C(=O)Nc2c3c(nn2-c2ccccc2)CSC3)c1,66% (inactive)
4,O=C(Nc1cccc(C(F)(F)F)c1)c1cccs1,116% (inactive)
5,COC(=O)c1c(NC(=O)COc2cc(C)ccc2C(C)C)sc2c1CCC(C)C2 (configuration not stated),66% (inactive)
6,CNC(=O)Cn1c(=O)c2cccn2c2ccc(F)cc21,85% (inactive)
7,Cc1ccc(-n2c(SCC(=O)c3ccccc3)nc3c([nH]c4ccccc43)c2=O)cc1,-6% (active)
8,CCOC(=O)c1c(Nc2ccc(O)cc2)nnc(-c2ccccc2)c1-c1ccccc1,96% (inactive)
9,Cc1nc2nc(NC(=O)c3ccc(Cl)cc3)[nH]n2c(=O)c1Cc1ccccc1,93% (inactive)
10,CCc1ccc(OCC(=O)Nc2ccc3c(c2)c2ccccc2n3CC)c(Br)c1,-6% (active)
11,COc1ccc(CNC(=O)CSc2ncc3c(n2)-c2ccc(Cl)cc2N(Cc2ccccc2)S3(=O)=O)cc1,22% (inactive)
12,Cc1ccc(Cl)cc1NCc1nnc2n1CCCCC2,75% (inactive)
13,CC1Cn2cc(C(=O)Nc3cccc(C(F)(F)F)c3)c(=O)c3c(Cl)ccc(c32)O1 (configuration not stated),89% (inactive)
14,COC(=O)c1sc(-c2ccccc2)cc1NC(=O)c1cccc(Cl)c1,38% (inactive)
15,COc1ccc(NC(=O)c2ccc(-c3nc(COc4ccccc4)c(C)o3)cc2)cc1,84% (inactive)
16,NC(=O)c1cc2n(n1)C(C(F)(F)F)CC(c1ccc(Cl)cc1)N2 (configuration not stated),116% (inactive)
17,COc1ccccc1NC(=O)CSc1ncc2c(n1)-c1cc(Cl)ccc1N(Cc1ccccc1)S2(=O)=O,77% (inactive)
18,CCCOc1ccc(-c2nc(N3CCCCC3)c3ccccc3n2)cc1,0% (active)
19,Cc1ccccc1Nc1c(-c2ccc(N3CCOCC3)cc2)nc2cccc(C)n12,59% (inactive)

row,Structure (SMILES),survival
1,CCOc1cc(Cl)c(S(=O)(=O)n2ccnc2)cc1Cl,74% (inactive)
2,Cc1ccc(-n2cnc3cc(C(=O)NCc4ccccc4Cl)ccc32)c(C)c1,10% (active)
3,COc1ccc(NC(=O)C(Cc2ccccc2)n2cccc2)c(OC)c1 (configuration not stated),78% (inactive)
4,O=C(Cn1nc(-c2nccc3ccccc23)oc1=O)N1CCCc2ccccc21,103% (inactive)
5,O=C(NCC(c1ccc2c(c1)OCO2)N1CCN(c2ccc(F)cc2)CC1)c1cccc([N+](=O)[O-])c1 (configuration not stated),83% (inactive)
6,COc1cc(NC(=O)c2cc3c(s2)-c2ccccc2OC3)cc(OC)c1OC,53% (inactive)
7,CCNC(=S)N1CCC(n2cnc3ccccc32)CC1,98% (inactive)
8,Cc1ccc(CCNC(=O)Cn2nc(-c3ccc(C)cc3)ccc2=O)cc1,-3% (active)
9,CCC(C)Nc1ncnc2c1cnn2-c1ccc(F)cc1 (configuration not stated),71% (inactive)
10,CCCc1nc2ccccc2c(NC(=O)CN(CC)CC)c1CC,103% (inactive)
11,CCOC(=O)c1cnc2c(C)cc(C)cc2c1Nc1ccc(OCc2ccccc2)cc1,11% (active)
12,Cc1ccc(CNC(=O)CN2C(=O)CCn3nc(-c4ccccc4)cc32)cc1,68% (inactive)
13,CCCCn1cnc2cc(NCc3ccc(OCC)cc3)ccc21,4% (active)
14,O=S(=O)(Nc1cccc(-c2ccc(N3CCCCCC3)nn2)c1)c1ccccc1,1% (active)
15,O=C(Cc1ccccc1)Nc1sc2c(c1C(=O)Nc1cccc(Cl)c1)CCCCC2,91% (inactive)
16,O=S(=O)(NCc1nc2cccnc2n1Cc1ccccc1Cl)c1ccc2c(c1)CCCC2,73% (inactive)
17,Cc1ccnc(NC(c2ccccc2F)c2ccc3cccnc3c2O)c1 (configuration not stated),-8% (active)
18,CCc1nc2c(cnn2-c2ccc(Cl)cc2)c(=O)n1-c1ccc(OC)c(Cl)c1,78% (inactive)
19,COc1ccc(N2CCN(C(=O)c3oc4ccccc4c3NC(=O)c3ccccc3OC)CC2)cc1,129% (inactive)

row,Structure (SMILES),survival
1,COc1ccc2c(c1)-c1nc(NC(=O)c3ccc(Cl)cc3)sc1CC2,93% (inactive)
2,Cc1ccc(NS(=O)(=O)c2ccc3nc(-c4ccccc4)[nH]c3c2)cc1Cl,1% (active)
3,O=C(NCC1CCN(Cc2cccc(Cl)c2)CC1)Nc1cc(Cl)ccc1Cl,-1% (active)
4,COc1cc(OC)c(N(C)C(=O)c2cc3c(s2)-c2ccccc2OC3)cc1Cl,73% (inactive)
5,O=C(NCc1ccc(F)cc1)C(=O)NCC(c1ccc2c(c1)OCO2)N1CCOCC1 (configuration not stated),88% (inactive)
6,COc1ccc(NC(=O)CN2C(=O)CC(c3ccc(C)c(C)c3)=Nc3ccccc32)cc1OC,76% (inactive)
7,O=C(CSc1nc2ccccc2c(=O)n1-c1ccccc1)N1CCOCC1,104% (inactive)
8,COc1ccc2c(CNCCc3cccs3)c(C(=O)O)n(Cc3ccc(F)cc3Cl)c2c1,115% (inactive)
9,COC(=O)c1ccc2c(c1)N(CC(=O)Nc1cccc(C(F)(F)F)c1)C(=O)c1ccccc1S2,77% (inactive)
10,COc1ccc(NC(=O)[C@H](Cc2ccccc2)N2Cc3ccccc3C2=O)cc1OC,94% (inactive)
11,CN(C)CCNC(=O)Cc1ccc(NC(=O)N2CCCCc3ccccc32)cc1,75% (inactive)
12,O=C(Nc1ccc(C(=O)N2CCN(c3ccc(Cl)cc3)CC2)cc1)c1nsc2ccccc12,81% (inactive)
13,COc1cccc(CNC(=O)CCn2c(=O)c3cccn3c3cccnc32)c1,87% (inactive)
14,COc1ccc(Cl)cc1NC(=O)Cn1c(=O)n(Cc2ccco2)c(=O)c2ccc(C(=O)NC3CCCC3)cc21,87% (inactive)
15,Cc1cccc(CNC(=O)Cn2ccc3cc(S(=O)(=O)N4CCC(C)CC4)ccc32)c1,67% (inactive)
16,COc1ccc(-n2nc(-c3ccc(C)cc3)c3cnc4cc(F)c(F)cc4c32)cc1,85% (inactive)
17,COC(=O)c1ccc(Cl)cc1NC(=O)NC(C)c1c(-n2cccc2)sc(C)c1C (configuration not stated),12% (active)
18,CC1Cc2ccccc2N1C(=O)c1cc2n(n1)C(C(F)(F)F)CC(c1ccco1)N2 (configuration not stated),110% (inactive)
19,O=C(NC1CCCC1)c1c[nH]c2ccc(S(=O)(=O)Nc3cccc(C(F)(F)F)c3)cc2c1=O,11% (active)
